Screening data as filed in PubChem.
VP16 counter = VP16 counterscreen qHTS for inhibitors of ROR gamma transcriptional activity. Drosophila S2 Gal4-VP16 UAS-luciferase, luminescence, 20 h. 3.5% of 310,000 active. Potency, µM (titrated, usually from 53.6 µM), inactives show at the highest dose activity, negative = inhibition, most hits filed as inhibitors. AID 2546, 2010;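 further: Gal4-VP16 expression switched on by copper sulfate through the metallothionein promoter; on the % scale 0 is the no-effect control and ±100 the full control effect; nearly all actives have a fitted effect of over 50% in size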
ATXN2 expr inh = Primary qHTS for Inhibitors of ATXN expression. HEK-293 ATXN2-luciferase reporter, luminescence, 24 h. 0.72% of 360,000 active. Potency, µM (titrated, usually from 57 µM), for the others: at the highest dose activity change, negative = inhibition, hits mostly inhibitors; further: on the % scale 0 is the no-effect control and ±100 the full control effect; nearly all actives have a fitted effect of over 55% in size
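ATXN2-luciferase reporter cells (luciferase flanked by upstream and downstream ATXN2 gene portions) were treated 24 h at 37 °C with compounds at up to 57 uM. SteadyGlo luminescence gave expression; GF-AFC fluorescence gave viability.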
TGFb inhibitor = qHTS for Inhibitors of TGF-b. HepG2 CAGA-GFP TGF-b/SMAD3 reporter, GFP fluorescence, 18 h; TGF-beta stimulated, 500 pg/mL final. Potency, µM (highest dose often 46.1 µM), for the others: at the top dose activity, negative = inhibition, most hits filed as inhibitors. 1.2% of 410,000 active. AID 588855, 2011; further: on the % scale 0 is the no-effect control and ±100 the full control effect; nearly all actives have a fitted effect of over 65% in size
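HEPG2 CAGA-GFP reporter cells (1000/well, DMEM with 1% FBS) received compounds, then recombinant TGF-beta at 500 pg/mL final for 18 hours at 37 degrees C. Per-cell GFP summed per well was normalised to unstimulated and stimulated DMSO controls before curve fitting.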
HepG2 viability = qHTS for Inhibitors of TGF-b: Cytotox Counterscreen. HepG2 CAGA-GFP viability, ATP luminescence, 18 h. Potency, µM (titrated, usually from 46.1 µM), inactives show at the highest dose activity change, negative = cytotoxicity, usual class: cytotoxic. 0.76% of 410,000 active
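CellTiter-Glo luminescence gave cytotoxicity after 18 hours at 37 degrees C. The cells were HepG2 CAGA-GFP in 1% FBS DMEM, stimulated with 500 pg/mL TGF-beta after compound addition. %Activity was normalised to no-cell wells (complete cell-killing) and DMSO (no toxicity), and curves were fitted and classified.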
RORg inh = qHTS for inhibitors of ROR gamma transcriptional activity; Potency, µM (top dose mostly 53.6 µM), without a hit: at the top dose activity change, negative = inhibition, usual class: inhibitors; Drosophila S2 Gal4-RORgamma UAS-luciferase reporter, 20 h; Nuclear receptor ROR-gamma (Mus musculus), P51450; 5.4% of 310,000 active; further: on the % scale 0 is the no-effect control and ±100 the full control effect; nearly all actives have a fitted effect of over 60% in size
Target sequence (P51450 whole entry, looked up, the tested form may be a part): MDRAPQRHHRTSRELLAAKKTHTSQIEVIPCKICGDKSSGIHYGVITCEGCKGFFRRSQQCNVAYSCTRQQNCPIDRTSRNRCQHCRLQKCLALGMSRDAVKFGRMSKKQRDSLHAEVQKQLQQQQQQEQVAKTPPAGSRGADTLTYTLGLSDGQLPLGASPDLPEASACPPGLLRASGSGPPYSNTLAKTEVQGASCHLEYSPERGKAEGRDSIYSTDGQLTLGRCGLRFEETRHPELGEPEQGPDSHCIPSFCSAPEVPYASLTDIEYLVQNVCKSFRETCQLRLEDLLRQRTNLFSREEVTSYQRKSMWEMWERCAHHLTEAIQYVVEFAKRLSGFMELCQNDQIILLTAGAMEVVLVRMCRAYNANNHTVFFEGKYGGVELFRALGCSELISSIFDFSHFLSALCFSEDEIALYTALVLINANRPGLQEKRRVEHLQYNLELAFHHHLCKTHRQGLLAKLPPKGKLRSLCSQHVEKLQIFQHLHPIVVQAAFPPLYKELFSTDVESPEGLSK
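Schneider cells (Drosophila), stable Gal4 DBD–ROR gamma + UAS-luc; 1 hr cmpd preincubation; Cu2+ induction 700 uM final; 20 hr ambient; luminescence.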
ATXN viability = Viability Counterscreen for Primary qHTS for Inhibitors of ATXN expression; Potency, µM (titrated, usually from 56.7 µM), hits mostly cytotoxic; S2 cells (HEK-293 line with an ATXN2-luciferase reporter) viability, CellTiter-Fluor protease fluorescence, 24 h; 0.49% of 400,000 active; further: nearly all actives have a fitted effect of over 40% in size
Active calls of the source: *; i = inactive; ? = inconclusive; . = not tested or not shown; ! = a repeat was not active; [ ] = dose if it differs, or a comment. In the library only some 6.3% were active in any assay of this set; here they are far more common. The call rests on the fitted dose curve; in most records, active means well fitted curve in the direction sought with a large enough effect; inconclusive means small, poorly fitted or top-dose-only effect, or another doubt; inactive means no such curve, though single readings can be large; an effect the other way counts as inactive or inconclusive. Potency means the concentration at half of the fitted maximal effect.

SMILES	VP16 counter	ATXN2 expr inh	TGFb inhibitor	HepG2 viability	RORg inh	ATXN viability
CN(C)C(=S)SSC(=S)N(C)C	1µM*!	?	-91.9%	0.1µM*	0.112µM*	22.4µM*
CN(C)C(=S)SC(=S)N(C)C	?	2.51µM*	.	.	6.31µM*	2.51µM*
Cc1c(C=O)c2ccccc2n1Cc1ccccc1	-3.5%	-2.2%	?	-39.9%	-21.9%	i
Cc1nc2ccccc2c(=O)n1-c1ccccc1Cl	.	-26.3%[116 µM]	.	.	.	?
CC[C@]1(O)CC(O[C@@H]2CC(N(C)C)C(O)C(C)O2)c2c(cc3c(c2O)C(=O)c2c(O)cccc2C3=O)C1C(=O)OC (stereo partly drawn)	4.47µM*	.	.	.	2.24µM*	.
O=C(N/N=C1/CN2CCC1CC2)c1cc2ccccc2cc1O	12.6µM*	3.0%	-10.1%	-5.1%	3.55µM*	i
CCOP(=S)(OCC)O/N=C(\C#N)c1ccccc1Cl	-2.4%	.	.	.	-14.4%	.
COc1ccc2c3c1O[C@H]1[C@@H](O)C=C[C@H]4[C@@H](C2)N(C)CC[C@@]341	.	?	.	.	.	14.1µM*
O=c1c2ccccc2nc(/C=C\c2ccccc2F)n1-c1ccc(O)cc1	.	.	-1.7%	-19.8%	.	.
O=C1OC(c2cc(I)c(O)c(I)c2)(c2cc(I)c(O)c(I)c2)c2ccccc21	?	.	.	.	-16.6%	.
CC(C)Sc1nnc([C@@H](N)Cc2ccccc2)o1	11.2µM*	8.0%	-2.6%	-16.5%	-57.3%	i
COc1cccc(C(=O)CCN[C@@H](C)[C@H](O)c2ccccc2)c1	.	?	.	.	.	31.6µM*!
COc1ccc(O)c2c(=O)c3c(OC)cc4c(c3oc12)C1C=COC1O4 (stereo not drawn)	?	?	?	.	0.708µM*	i
O=C1CC2OCC=C3CN4CCC56c7ccccc7N1C5[C@H]2[C@H]3C[C@H]46 (stereo partly drawn) (tested in a mixture with another compound)	-4.4%	.	.	.	0.7%	.
CCN1CCN(S(=O)(=O)c2ccc(Cl)c(C(=O)N(CC)CC(=O)Nc3ccc(OC)cc3)c2)CC1	-14.2%	?	-4.9%	-7.4%	5.62µM*	?
COCCOCCO	.	-5.0%[116 µM]	.	.	.	i
COc1cc(C)cc(CN2CC=C(c3ccccc3)CC2)c1O	?	.	-20.9%	-24.1%	11.2µM*	?
CC(=O)Nc1cccc(-c2ccnc3c2CC(C(=O)NCc2ccco2)O3)c1 (stereo not drawn)	.	7.6%	2.6%	2.4%	.	i
COc1ccc(CN2Cc3cnnn3-c3ccccc3C2c2ccccc2)cc1 (stereo not drawn)	.	-22.0%	-15.4%	-1.3%	.	i
COC(=O)C1=C(c2ccc(Cl)c(C(F)(F)F)c2)C[C@@H]2CC[C@H]1N2C(=O)N1CCC(O)(c2ccc(Cl)cc2)CC1	.	?	14.1µM*	-46.1%	.	?
Cc1cccc(CN2CCCC(C(=O)c3ccc(C(F)(F)F)cc3)C2)n1 (stereo not drawn)	7.94µM*	?	?	-32.0%	2.82µM*	?
Cc1oc(-c2ccc(Cl)cc2)nc1CN1CCC(C(=O)NCCCN2CCN(c3cccc(Cl)c3)CC2)CC1	.	.	15.8µM*	-22.8%	.	.
C/C=C(\C)C(=O)OC1C(C)=C2C(C1OC(=O)CCCCC)C(C)(OC(C)=O)CC(OC(=O)CCC)C1(O)C2OC(=O)C1(C)O (stereo not drawn)	17.8µM*	.	.	.	?	.
C=CCn1c(-c2ccc([N+](=O)[O-])cc2)n[nH]c1=S	?	-3.1%	-18.6%	-2.9%	11.2µM*	i
Cc1cccc(CCNCc2cc3cccc(C)c3[nH]c2=O)c1	7.94µM*	-31.3%	0.5%	-38.1%	?	i
SMILES	VP16 counter	ATXN2 expr inh	TGFb inhibitor	HepG2 viability	RORg inh	ATXN viability
CCO[C@H]1O[C@@H]2OC3(C)CC[C@H]4[C@H](C)CC[C@@H]([C@H]1C)[C@@]24OO3	.	-7.9%	.	.	.	i
O=[N+]([O-])c1ccc(N2CCCC2)cc1N/N=C1\CN2CCC1CC2	-19.3%	11.6%	10.4%	-11.9%	21.9%	?
Cc1c(C=O)c2ccccc2n1Cc1cccc(F)c1	12.0%	-5.9%	1.78µM*	-42.1%	-6.6%	i
O=C(CCl)c1ccc(Cl)cc1Cl	?	?	.	.	8.91µM*	11.2µM*!
COc1cccc(NP(=O)(Oc2ccccc2)Oc2ccccc2)c1	-7.3%	-13.3%	17.8µM*	-6.3%	?	i
CC[C@H]1CN2CCc3cc(OC)c(OC)cc3[C@H]2C[C@@H]1C[C@@H]1NCCc2cc(OC)c(OC)cc21	2.51µM*	0.273µM*	.	.	0.794µM*	.
COC(=O)C1=C(c2ccc(Cl)c(C(F)(F)F)c2)C[C@@H]2CC[C@H]1N2C(=O)N1CCCC1	.	-31.9%	-24.3%	-10.2%	.	i
CCCCCCCCCCCCCCCC[N+](C)(C)C	?	31.6µM*!	?	-105.7%	?	?
CCCCCCCCCC[N+](C)(C)CCCCCCCCCC	?	.	.	.	37.8%[10 µM]	.
CC1CCCC(C)N1/N=C/c1c[nH]c2ccc(Br)cc12 (stereo not drawn)	?	-36.2%	?	17.8µM*	-44.4%	i
Nc1ncc(S(=O)(=O)c2ccc(Cl)cc2)c(N)n1	-7.6%	6.2%	0.1%	-1.4%	?	i
O=C(C[C@@H]1C[C@@H]2c3cc(NS(=O)(=O)c4ccc(F)cc4)ccc3O[C@@H]2[C@H](CO)O1)N1CCc2ccccc2C1	.	-5.7%	-3.4%	-1.2%	.	?
